Compound activity deposited in PubChem by several laboratories.
Mot1-301 SUMO – yeast Mot1-301 growth rescue at high temperature, primary screen, SUMOylation pathway inhibitor project, S. cerevisiae, ATP luminescence, 38.5C. S. cerevisiae Mot1-301 growth rescue; percent above DMSO median, 100 means doubled. growth rescue, % at 18.8 µM. 320,000 compounds, 1% hits. AID 2716, 2010;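 active = every valid replicate shows activation above 250% relative to neutral control wells; inactive = the rest, any valid replicate at or below 250%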
CHT inh – inhibitors of human choline transporter CHT; CHT-expressing cells, membrane potential dye, choline response; stronger effect = lower value; B-score at 10 µM; 310,000 compounds, 0.86% hits; AID 488975, 2010;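 active = B-score over 3 SD under the library average, and starting fluorescence ratio not unusually high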;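 note: choline stimulus applied at its EC90 after an EC20 pre-addition; B-score computed on integrated fluorescence ratio after choline addition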
Target sequence (Q9GZV3 whole entry, looked up): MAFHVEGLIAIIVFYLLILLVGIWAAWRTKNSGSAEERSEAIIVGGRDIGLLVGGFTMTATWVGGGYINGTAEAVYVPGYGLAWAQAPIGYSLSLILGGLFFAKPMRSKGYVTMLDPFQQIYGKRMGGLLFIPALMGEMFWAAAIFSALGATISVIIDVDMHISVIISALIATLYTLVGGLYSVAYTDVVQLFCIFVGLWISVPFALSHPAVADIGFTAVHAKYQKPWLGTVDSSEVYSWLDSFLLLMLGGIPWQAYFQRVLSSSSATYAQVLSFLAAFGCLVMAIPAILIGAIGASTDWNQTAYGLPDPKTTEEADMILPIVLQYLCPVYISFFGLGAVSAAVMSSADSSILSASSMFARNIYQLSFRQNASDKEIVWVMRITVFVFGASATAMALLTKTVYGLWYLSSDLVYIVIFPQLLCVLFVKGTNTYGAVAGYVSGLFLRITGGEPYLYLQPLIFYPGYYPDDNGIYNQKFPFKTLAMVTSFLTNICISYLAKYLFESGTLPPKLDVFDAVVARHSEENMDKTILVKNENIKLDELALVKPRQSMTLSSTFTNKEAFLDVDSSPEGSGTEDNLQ
MEKK2 WT-MEK5 – modulators of MEK5 binding to wildtype MEKK2, primary screen, biochemical, multiplex bead flow cytometry, Alexa488-MEK5; Alexa488-MEK5 binding to MEKK2 WT; actives lie on both sides; binding response (% of control), % at 10 µM; 290,000 compounds, 1.1% hits; AID 1531, 2009; in the data active = binding response below about 67% or above about 130%
MEKK3 PB1 HTS – modulators of MEKK3-MEK5 PB1 binding, primary screen, biochemical, wildtype MEKK3, multiplex bead flow cytometry, Alexa488-MEK5 | bead-based flow cytometry, Alexa488-MEK5 binding to MEKK3; actives lie on both sides; 0 = blocked by unlabeled MEK5, 100 = vehicle | binding response (% of control), % at 10 µM | 290,000 compounds, 1.4% hits | AID 1529, 2009;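 active = binding response more than 3 SD above or below the average of its plate-row segment, actives on both sides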;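 note: Alexa488 bead fluorescence after subtracting the streptavidin-only scavenger bead signal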
CHT allo act – CHT positive allosteric modulators, primary screen, cell-based, membrane potential dye, choline EC20; High affinity choline transporter 1 (Homo sapiens), Q9GZV3; CHT-expressing cells; stronger effect = higher value; LV-AA mutant CHT in HEK293 cells; B-score at 10 µM; 310,000 compounds, 0.49% hits; AID 488977, 2010;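 active = initial fluorescence not abnormally high and integrated response B-score, plate-corrected, over 3 SD above library mean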
MEKK2 mut-MEK5 – MEK5 binding signal on mutant MEKK2 PB1, primary screen, biochemical, multiplex bead flow cytometry, Alexa488-MEK5; Alexa488-MEK5 binding to MEKK2 mutant; percent response, % at 10 µM; 290,000 compounds, 0.35% hits; AID 1530, 2009; in the data active = percent response above about 24%, passing the limit was not always enough
MEKK2wt confirm – modulators of MEK5 binding to wildtype MEKK2, confirmation, biochemical, single concentration, multiplex bead flow cytometry; shares compounds with MEKK3 PB1 HTS; Alexa488-MEK5 binding to MEKK2 WT; actives lie on both sides; binding response (% of control), % at 10 µM; 5,900 compounds, 2.4% hits; AID 1892, 2009; in the data active = binding response below about 16% or above about 210%; inactive = in between
MEKK2mut confirm – mutant MEKK2 PB1-MEK5 binding signal retest – biochemical, single concentration, multiplex bead flow cytometry, confirmation; shares compounds with MEKK3 PB1 HTS; Alexa488-MEK5 binding to MEKK2 mutant; percent response, % at 10 µM; 5,900 compounds, 2% hits; AID 1893, 2009; in the data active = percent response mostly above about 71%, no sharp cut-off; inactive = mostly below about 38%;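 note: higher means compound restores mutant binding toward wildtype level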
MEKK3 confirm – MEKK3 wild-type PB1 binding to MEK5, inhibitors, confirmation, biochemical, bead multiplex flow cytometry, single concentration, wildtype. shares compounds with MEKK3 PB1 HTS. Alexa488-MEK5 binding to MEKK3; stronger effect = lower value. binding response (% of control), % at 10 µM. 5,900 compounds, 1.8% hits;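 active = binding response below 72% of control, or above a set upper limit, though filed actives all read lower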
Hits are given with their value; i = inactive; nt = no result shown; [ ] = another dose, or the depositor's remark. Compounds with a hit are over-represented: about 4.1% of the library has one in this group of screens.

SMILES	Mot1-301 SUMO	CHT inh	MEKK2 WT-MEK5	MEKK3 PB1 HTS	CHT allo act	MEKK2 mut-MEK5	MEKK2wt confirm	MEKK2mut confirm	MEKK3 confirm
COc1cccc(C(C(=O)NCc2ccco2)N(C(=O)Cn2nnc3ccccc32)C2CC2)c1OC (centres undefined)	i	i	i	82[inhibitor]	i	i	i	i	i
Cc1cc2cc(CNC(=O)c3ccc(Br)o3)ccc2n1C	i	i	45[inhibitor]	66[inhibitor]	i	i	i	i	i
CCOC(=O)c1c(C)oc2cc(Cl)c(O)c(CN(C)C)c12	i	i	i	128	i	i	i	i	i
COc1ccc(-c2cc(C(F)(F)F)c3c(N)c(C(=O)NCCSC)sc3n2)cc1	i	i	i	i	i	i	nt	nt	nt
COc1cccc(CNc2cc(C)ccn2)c1O	i	i	i	i	i	27.0	i	i	i
CC[C@H](C)NC(=O)CCCCCn1c(=S)[nH]c2c([nH]c3ccc(OC)cc32)c1=O	i	i	i	138	i	i	i	i	i
CC(C(=O)NC1CCCC1)N1CCN(Cc2ccccc2)CC1 (centres undefined)	i	i	i	140.0	i	i	i	i	i
Cc1cccc(-n2c(C)cc(/C=N\NC(=O)c3ccco3)c2C)c1	i	i	i	i	i	i	nt	nt	nt
Cc1cc(C(=O)Nc2ncn[nH]2)ccc1[N+](=O)[O-]	i	i	i	73[inhibitor]	i	i	i	i	i
COc1ccc(C(=O)NCCc2ccc(C)cc2)cc1OC1CCN(C(C)=O)CC1	i	i	i	i	i	i	nt	nt	nt
CN(C)c1cccc(C(=O)N2CCCC(CCC(=O)NCc3ccccc3F)C2)c1 (centres undefined)	i	i	i	i	i	i	nt	nt	nt
O=C(Cc1ccc2c(c1)CCCC2)Nc1ccccc1Br	i	i	i	43[inhibitor]	i	i	i	i	i
COc1cc(C(=O)NCC2CCCO2)cc(Br)c1OCc1ccccc1 (centres undefined)	i	nt	nt	nt	nt	nt	nt	nt	nt
COc1ccc2[nH]c(=O)c(CN(CC3CCCO3)C(=O)Nc3ccc(F)cc3)cc2c1 (centres undefined)	nt	nt	i	i	nt	i	nt	nt	nt
Cc1ccc(C(=O)Nc2ncc3c(Cl)cccc3n2)cc1	i	i	i	i	i	25	i	i	i
CC(Cc1ccccc1)NC(=O)/C=C/c1ccc([N+](=O)[O-])cc1 (centres undefined)	i	i	i	150.0	i	i	i	i	i
O=C(/C(=N/N=C/c1ccc(O)c(O)c1O)c1ccccc1)c1ccccc1	i	i	i	136.0	i	i	i	i	i
COc1cccc(C(=O)Nc2cc(NC(=O)c3cccs3)ccc2C)c1OC	i	i	i	i	i	24	i	i	i
NC(=O)c1nn(-c2ccccc2)nc1NC(=O)Cn1nnc(-c2ccccc2)n1	i	i	i	132.0	i	i	i	i	i
CCn1cc(CN(C)C(=O)CSc2nc(-c3ccco3)cc(C(F)(F)F)n2)c(C)n1	nt	i	i	i	i	i	nt	nt	nt
CCCCNC(=O)C1CCN(c2nc(OC)nc(OC)n2)CC1	i	i	i	124	i	i	i	i	i
CCC(=O)Nc1ccccc1C(=O)OCC(=O)c1cccc2ccccc12	i	i	i	68[inhibitor]	i	i	i	i	i
COc1cccc(CC2(CO)CCCN(Cc3[nH]c4ccc(C)cc4c3C)C2)c1 (centres undefined)	i	i	157.0	i	i	i	i	i	i
CC(=O)Nc1ccc(S(=O)(=O)N2CCSc3ccccc32)cc1	i	nt	nt	nt	nt	nt	nt	nt	nt
COc1ccc(CN(C(=O)c2cc(=O)c3cc(C)cc(C)c3o2)C2CCS(=O)(=O)C2)cc1 (centres undefined)	i	i	i	i	i	i	nt	nt	nt
SMILES	Mot1-301 SUMO	CHT inh	MEKK2 WT-MEK5	MEKK3 PB1 HTS	CHT allo act	MEKK2 mut-MEK5	MEKK2wt confirm	MEKK2mut confirm	MEKK3 confirm
O=C(O)CCn1c(SCc2ccccc2)nc2ccccc21	i	i	0.0[inhibitor]	0.0[inhibitor]	i	i	i	i	i
COc1cc2nc(Nc3ccc(C)c(Cl)c3)nc(N)c2cc1OC	i	i	181	i	i	50	i	i	i
COc1ccc(/C=C/C(=O)OCC(=O)NCCC2=CCCCC2)cc1S(=O)(=O)N1CCOCC1	i	i	i	i	i	i	nt	nt	nt
COc1ccc(Nc2ccc(C(N)=O)cc2[N+](=O)[O-])cc1	i	i	i	57[inhibitor]	i	i	i	i	i
CCN1C(=O)[C@H]2[C@@H](c3ccc(-c4ccc(OC)cc4)c(OC)c3)N3CCCC[C@@]3(C(=O)OC)[C@H]2C1=O	i	i	nt	nt	i	nt	nt	nt	nt
O=C(COc1ccc(Br)cc1)N1CCN(c2ccc([N+](=O)[O-])c(N3CCCCC3)c2)CC1	i	i	i	i	i	i	nt	nt	nt
C=CCNC(=O)c1c[nH]c2ccc(S(=O)(=O)N(C)c3ccc(OCC)cc3)cc2c1=O	i	i	i	i	i	i	nt	nt	nt
COc1ccc2c(c1)c(C(C)=O)c(C)n2-c1ccccc1	i	i	i	76[inhibitor]	i	i	i	i	i
COC(=O)C1CCN(C(=O)c2cc(S(=O)(=O)N3CCCCC3)ccc2Cl)CC1	i	nt	nt	nt	nt	nt	nt	nt	nt
Cc1ccc(C(=O)C2(C)C3c4cc(Br)ccc4OC(=O)C32C(=O)c2ccco2)cc1 (centres undefined)	i	i	39[inhibitor]	24[inhibitor]	i	i	i	i	i
CCOC(=O)N1CCN(C(=O)c2ccc3c(=O)n(-c4ccc(F)cc4)c(=S)[nH]c3c2)CC1	i	i	0.0[inhibitor]	1.0[inhibitor]	i	i	i	i	i
Cc1ccc(C(=O)Nc2cccnc2)cc1S(=O)(=O)N1CCOCC1	i	i	i	129.0	i	i	i	i	i
O=C1COc2ccc(C(=O)c3ccccc3C(=O)NCc3ccccc3)cc2N1	i	i	i	i	i	i	nt	nt	nt
C#CCOCCOCCOCCNc1nc(N2CCN(C(=O)[C@H]([C@@H](C)CC)n3cc([C@@H](N)CC(C)C)nn3)CC2)nc(N2CCN(C(=O)[C@H](CCCCN)n3cc([C@@H](N)C(C)CC)nn3)CC2)n1 (some centres undefined)	i	i	146.0	i	i	i	i	i	i
CCOc1ccccc1N1CCN(C2=C(NS(=O)(=O)c3cccs3)C(=O)c3ccccc3C2=O)CC1	i	i	i	i	i	i	nt	nt	nt
